The record followed here is PubChem BioAssay (NCI).

This is part of a sample that, as a whole, favours compounds with a hit. Of some 83,000 tested, about 20% had one in any assay.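 Treatment: one concentration, 48 hours, 96-well format. Scoring: percent growth, with anything below 10 considered active.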 Unmarked numbers belong to inactive results. Activity calls are given as the source filed them.

Assay in all cases: NCI-60 one-dose screen, 48 h (100 = growth as untreated, 0 = no growth, -100 = all killed)
Details in all cases: 10 µM unless noted

Experiment [1] concerns NCI-H23 lung.
Experiment [2] has as its system NCI-H226 lung.
The test system of experiment [3] is NCI-H322M lung.
The test system of experiment [4] is HOP-62 NSCLC.
Experiment [5] deals with HOP-92 NSCLC.
Experiment [6] relates to NCI-H522 lung.
In experiment [7] the test system is A549/ATCC NSCLC.
The subject of experiment [8] is 786-0 renal.
Experiment [9] has as its system COLO 205 colon.
Experiment [10] deals with NCI-H460 lung.

For the molecule `O=C(Nc1cc(Cl)ccc1O)c1ccc(Nc2ccnc(C(F)(F)F)c2)cc1`, the growth is 9.34% (active) in experiment [1]; 52.1% in experiment [2]; 61.7% in experiment [3]; 46.3% in experiment [4]; 86% in experiment [5]; 23.7% in experiment [6]. Also, the growth was 36.5% in experiment [7], 49% in experiment [8] and 87.9% in [9].

Turning to `O=C1/C(=C/c2ccc(-c3ccc(Br)cc3)o2)SC(=S)N1CCc1ccc(O)cc1`, the growth in experiment [1] is 75.8%; in [2] it was 90.2%; in experiment [3], 84.5%; in [4] it was 90.6%; in experiment [5], 60%; in [6], 13.7%. Further, the results for the growth in [7], in [8] and in experiment [9] were 67.5%, 5.73% (active) and -27.8% (active), respectively.

`CC1(c2ccccc2O)NN=C(/N=C/c2cccc([N+](=O)[O-])c2)N1C(Cc1c[nH]c2ccccc12)C(=O)O` (configuration not stated): the growth in experiment [1] was 80.3%; in [2], 82.1%; in experiment [3] it was 97.6%; in experiment [4], 65.8%; in experiment [5] it was 81.2%; in [6] it was 70.2%. Also, the growth was 103% in [7], 99.5% in experiment [8] and 84% in experiment [9].

On to `O=C(O)CCCN1C(=O)/C(=C/C(Cl)=C/c2ccccc2)SC1=S`, for which the growth in experiment [1] was 31.3%; in experiment [2], 41.9%; in experiment [3], 77.2%; in [4], 88%; in experiment [10] it was 57.4%; in [5], 14.2%. For the same molecule, the growth is 12.2% in experiment [6], 65% in experiment [7], -11.5% (active) in [8] and 11.6% in experiment [9].

Consider `Cc1cccc(Cl)c1NC(=O)c1ccc2nc(NC(=O)NCCN(C)C)sc2c1`, for which the growth is 103% in experiment [1]; 100% in [2]; 101% in experiment [3]; 60.3% in [4]; 64.1% in experiment [5]; 77.5% in experiment [6]. The figures for the growth in experiment [7] and in [8] were 102% and 87.7%, respectively.

`CC(C)(C)n1cc(-c2ccnc(NCCNS(=O)(=O)c3cccc4ccccc34)c2)c(-c2cccc(F)c2)n1`: the growth is 0.565% (active) in [1]; -25.7% (active) in experiment [2]; 20.8% in [3]; 26.4% in [4]; -19.3% (active) in experiment [5]; -38.9% (active) in experiment [6]. The growth in experiment [7] was 16.3%; in [8], -91.4% (active); in experiment [9] it was -67.9% (active).

In the case of `COc1cccc(CNc2ncnc3c2ncn3C2OC(CO)C(O)C2O)c1O` (configuration not stated), the growth in experiment [1] was 7.98% (active); in experiment [2], 31.6%; in experiment [3], 11.3%; in [4], 1.76% (active); in [5], -32.7% (active); in experiment [6] it was 8.65% (active). The growth in experiment [7] was 23.9%; in [8], 7.21% (active); in experiment [9], 24.6%.

Take `Cc1nc2c(=O)[nH]c(SCC(=O)Nc3cccc(F)c3)nc2[nH]c1=O`: the growth in experiment [1] is 100%; in experiment [2], 98.8%; in experiment [3], 106%; in [4], 98.9%; in experiment [5] it was 99.9%; in experiment [6] it was 96.1%. In addition, the growth was 106% in experiment [7], 103% in [8] and 111% in experiment [9].

Turning to `CCCCCCCCn1ccc2cc(NC(=O)Cn3cc(CN4CCCCC4)nn3)ccc21`, the growth in [1] is 75%; in experiment [2], 79.4%; in experiment [3], 17.6%; in experiment [4] it was 58.6%; in [10] it was -50.6% (active); in experiment [5] it was 38.1%. The growth in experiment [6] was 10.3%; in experiment [7], 25.2%; in experiment [8], -68.5% (active); in experiment [9], -80% (active).

On to `CN(C)c1ccc(/C=C/C(=O)c2ccc(-n3cc(CN4CCN(c5cc6c(cc5F)c(=O)c(C(=O)O)cn6C5CC5)CC4)nn3)cc2)cc1`, for which the growth in [1] was 80.3%; in experiment [2] it was 81.7%; in [3], 77.5%; in experiment [4], 67.3%; in experiment [5], 50.3%; in experiment [6], 48.5%. Moreover, the growth in experiment [7] was 82.2%; in [8], 33.2%; in experiment [9] it was 105%.

Take `CCCCN1C(=O)/C(=c2\sc3n(c2=O)C2C(NN=3)N(CC)C(=O)N2CC)c2ccccc21` (configuration not stated): the growth in experiment [1] is 25%; in experiment [2] it was 51.1%; in experiment [3], 52.9%; in [4] it was 18%; in experiment [5], 26.8%; in experiment [6] it was -15.2% (active). In addition, the growth in [7] is 7.06% (active); in [8], 22.1%.

In the case of `O=C(c1ccc(-c2ccccc2)cc1)c1ccc([N+](=O)[O-])cc1`, the growth in experiment [1] was 103%; in [2], 98.5%; in experiment [3] it was 115%; in experiment [4], 111%; in experiment [5], 90.6%; in experiment [6], 89.5%. Moreover, the growth in experiment [7] was 114%; in experiment [8] it was 99.9%; in [9], 111%.

For the molecule `COC(=O)/C(CCC=C(C)C)=C1\[C@@H](OC(C)=O)C[C@@]2(C)[C@H]1C[C@@H](O)[C@H]1[C@@]3(C)CC[C@H](NCCN)[C@@H](C)[C@@H]3CC[C@@]12C`, the growth was 88.7% in [1]; 83.5% in experiment [2]; 83.5% in experiment [3]; 93% in [4]; 99.6% in [10]; 53.1% in experiment [5]. Moreover, the growth in experiment [6] is 86.9%; in experiment [7], 88.9%; in experiment [8], 73.5%; in experiment [9], 80.3%.

Take `CN([O-])c1nc(N(C)[O-])nc(N2CCOCC2)n1.CN([O-])c1nc(N(C)[OH2+])nc(N2CCOCC2)n1.[Fe+3]`: the growth in [1] is 100% [100 µM]; in experiment [2], 101% [100 µM]; in experiment [3], 104% [100 µM]; in [4], 165% [100 µM]; in experiment [5], 61.7% [100 µM]; in [6], 52.9% [100 µM]. Further, the growth in [7] is 72.7% [100 µM]; in experiment [8], 114% [100 µM]; in experiment [9], 144% [100 µM].
